About 79,000 compounds went through this panel and 15% of them were active in at least one assay; those are over-represented in the sample as a whole. Cut-off read from the data, not from the text of the source: active = growth inhibition above about 70%; inactive = the rest. Where a SMILES comes first, the peptide text is derived from it. [ ]: non-standard residue; d: D form. The star is where a group is joined. Cbz = O=C(OCc1ccccc1)*; Nva = CCC[CH](N)C(=O)O
Experiments:
[1] = NCI Yeast Anticancer Drug Screen. Data for the rad50 strain (AID 155);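 note: 0% = growth of vehicle-only cultures of the same strain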; conditions: S. cerevisiae rad50 strain growth inhibition; at 50.0 µM; stronger effect = higher value
How it was run: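 DNA repair mutant yeast, compound exposure, growth read-out; inhibition is taken relative to vehicle.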

[2] = NCI Yeast Anticancer Drug Screen. Data for the mec2-1 strain (AID 157); conditions: S. cerevisiae mec2-1 strain, at 50.0 µM, stronger effect = higher value
How it was run: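 Using mec2-1 yeast: add compound, measure growth, express inhibition versus vehicle-treated cultures.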

[3] = NCI Yeast Anticancer Drug Screen. Data for the sgs1 mgt1 strain (AID 161);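 note: 0% = growth of cultures given vehicle only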; conditions: S. cerevisiae sgs1 mgt1 strain, at 50.0 µM, stronger effect = higher value
How it was run: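 Yeast cells carrying a defined DNA-repair defect were exposed to test compounds. Growth inhibition was measured relative to vehicle-treated controls.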

[4] = NCI Yeast Anticancer Drug Screen. Data for the cln2 rad14 strain (AID 165);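 note: 0% = growth equal to vehicle treated cultures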; conditions: S. cerevisiae cln2 rad14 strain, at 50.0 µM, stronger effect = higher value
How it was run: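 Yeast strain cln2 rad14, bearing defects in cell cycle control and DNA repair, serves as the test system; values reflect growth inhibition compared with vehicle.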

[5] = NCI Yeast Anticancer Drug Screen. Data for the bub3 strain (AID 167); conditions: S. cerevisiae bub3 mutant strain, at 50.0 µM, stronger effect = higher value
How it was run: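 In this screen, a yeast mutant lacking normal mitotic checkpoint function is challenged with compound. Relative growth versus vehicle gives the inhibition value.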

[6] = NCI Yeast Anticancer Drug Screen. Data for the mlh1 rad18 strain (AID 175); conditions: S. cerevisiae mlh1 rad18 strain growth inhibition; at 50.0 µM; stronger effect = higher value
How it was run: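 Steps: expose repair-defective yeast to compound; measure growth; express inhibition against vehicle-treated controls.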

Measured: growth inhibition

CCC(CCC(=O)c1ccccc1)[N+](=O)[O-] (stereo unspecified)
inactive: [1] -3.65% | [2] -14.8% | [3] -5.7% | [4] -8.5% | [5] 13.8% | [6] 7.2%

CCOC(=O)C(Cc1ccccc1)Nc1c(Cl)c(=O)oc2ccc(C)cc12 (stereo unspecified)
inactive: [1] 18.6% | [2] -3.2% | [3] 32.7% | [4] 26.9% | [5] -16.4% | [6] 19.6%

CCC(c1ccc(Cl)cc1)N(CC)c1ccccn1 (stereo unspecified)
inactive: [1] 7% | [2] -0.4% | [3] 16.6% | [4] -52.4% | [5] 3.5% | [6] -30.2%

COC(=O)C(=O)c1cc(C)n(C)c(=O)c1CN1C(=O)c2ccccc2C1=O
inactive: [1] -14.2% | [2] 14.8% | [3] 13.8% | [4] -18.9% | [5] -11.8% | [6] -12.8%

CCCCCCCCCCOc1ccc(C2=C(c3ccccc3)C(=O)C(c3ccccc3)=C2c2ccccc2)cc1
inactive: [1] 25.3% | [2] 10.4% | [3] 17.4% | [4] 14.9% | [5] -5.3% | [6] 3.6%

Cc1c(-c2ccccc2)[nH]n(C2=NCCN2)c1=O
inactive: [1] 10.8% | [2] 7.45% | [3] -31.4% | [4] -6.35% | [5] -15.5% | [6] -25%

COc1cc2c(cc1OC)C(=O)/C(=C/c1ccc(O)cc1)CC2
inactive: [1] 36.5% | [2] -8.9% | [3] 43.5% | [4] 24.9% | [5] 23.2% | [6] 22.4%

O=[N+]([O-])c1ccc(Cl)c(C(F)(F)F)c1
inactive: [1] -0.8% | [2] 5.2% | [3] 4% | [4] -2.75% | [5] 1.2% | [6] -15.7%

COc1cc2c(cc1OC)-c1cc3ccc(OC)c(OC)c3c[n+]1CC2
inactive: [1] -8.55% | [2] -21.8% | [3] 23.6% | [4] -14.1% | [5] -9.45% | [6] -4.35%

Clc1ccc2cn[nH]c2c1
inactive: [1] -50.4% | [2] -28.1% | [3] -23.2% | [4] 3.3% | [5] -18.9% | [6] -9.3%

CN1CCN(C)c2nc3ccccc3nc21
inactive: [1] 0.2% | [2] 3% | [3] 1.8% | [4] -12.1% | [5] -6.85% | [6] -7.05%

COc1ccc2c(c1)CC/C(=C\c1ccccn1)C2=O
inactive: [1] 41.5% | [2] 33.5% | [3] 16.8% | [4] 24.4% | [5] 19.5% | [6] 14.4%

O=C1C(Br)=C(Oc2ccccc2)C(=O)C(Br)=C1Oc1ccccc1
inactive: [1] 7.85% | [2] 11.4% | [3] 13.6% | [4] 1.05% | [5] 10.8% | [6] -8.45%

CCOC(=O)NC(CI)(c1ccccc1)c1ccccc1
inactive: [1] 20.9% | [2] 10.2% | [3] 3.55% | [4] 7.2% | [5] -0.25% | [6] 14.6%

CCCC(NC(=O)OCc1ccccc1)C(=O)NC(Cc1ccccc1)C(N)=O (stereo unspecified) (Cbz-[Nva]-Phe-NH2; configuration not given here)
inactive: [1] -6% | [2] -0.9% | [3] -3.45% | [4] -34.2% | [5] -5.5% | [6] 0.45%

CC(C)c1ccccc1NC(=O)C(=O)Cc1nc2ccccc2s1
inactive: [1] 23.2% | [2] 7.2% | [3] 19.7% | [4] -36.1% | [5] 38.3% | [6] 51.4%

CC1=CC(C)(C)NC(=S)N1c1ccc(C)cc1S(=O)(=O)O
inactive: [1] 28.5% | [2] -1.7% | [3] -18% | [4] -16.2% | [5] 7.95% | [6] 27.9%

CCCC(CC)C(=O)NC(N)=O (stereo unspecified)
inactive: [1] -7.2% | [2] -5.9% | [3] -7.8% | [4] -8.55% | [5] -20.2% | [6] 8.7%

Cc1ccc(N=Nc2ccc(C)cc2NC(=O)CCl)cc1
inactive: [1] -17.7% | [2] -15.8% | [3] -21.9% | [4] -21.9% | [5] 3.2% | [6] -15.2%

O=S(=O)(Nc1cccc(Cl)c1)c1ccc(F)cc1
inactive: [1] -8.45% | [2] -11.2% | [3] -13.2% | [4] -5.4% | [5] -11.3% | [6] 2.5%

CC(C)(CC(O)C#N)/[N+]([O-])=[N+](\[O-])C(C)(C)CC(O)C#N (stereo unspecified)
inactive: [1] 3.75% | [2] 5.15% | [3] 34.1% | [4] -4.15% | [5] 13.2% | [6] -27.8%

Reference: PubChem BioAssay (NCI)
